The test system of experiment [1] is XIP peptide (Xip251-270) binding. Kind of experiment: small-molecule binders of XIP peptide, primary screen, biochemical, small-molecule microarray, fluorescence 635/667 nm, 0.1 µg/mL protein (AID 1182). The following applies: fluorescent protein binding, 635 nm, higher = more signal, called active from +8 up or from −8 down.
The subject of the next experiment is XIP peptide (Xip251-270). Kind of experiment: small-molecule binders of XIP peptide, primary screen, biochemical, small-molecule microarray, fluorescence 635/667 nm, 0.5 µg/mL protein (AID 1183). The following applies: small-molecule microarray binding, fluorescence 635 nm; higher = more signal.
The nature of experiment [2]: Plasmodium falciparum growth inhibition, primary screen, strain 3D7, DAPI fluorescence, 100 nL (AID 1184).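 Further: parasites grown inside human red blood cells in medium with human serum.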 The following applies: P. falciparum 3D7 growth, 3 d, higher = more signal.
Experiment [3] has as its target Homeobox protein Hox-A13 (Mus musculus) (UniProt Q62424). The experiment in a line: inhibitors of HoxA13-DNA binding, primary screen, biochemical, fluorescence polarization, labeled oligonucleotide (AID 1185). Particulars: 15 min, higher = more signal, called active from +8 up or from −8 down. (In general: Fluorescence polarisation rises when a labelled molecule tumbles more slowly, as on binding a larger partner.)

Experiment [4] is described as follows: inhibitors of hydroxyurea-induced Chk1 phosphorylation, primary screen, imaging, HeLa, phospho-Chk1 antibody, percent positive cells (AID 1186). Particulars: hydroxyurea-induced phospho-Chk1 immunofluorescence imaging, higher = more signal.
Experiment [5] can be described thus: inhibitors of hydroxyurea-induced Chk1 phosphorylation, primary screen, imaging, HeLa, phospho-Chk1 nuclear intensity (AID 1187). Particulars: hydroxyurea-induced phospho-Chk1 immunofluorescence imaging, higher = more signal.

Calls of active or inactive are those of the source. Unless noted, how the calls were made is not given here.

Homeobox protein Hox-A13 (Mus musculus), sequence (Q62424 whole entry, looked up): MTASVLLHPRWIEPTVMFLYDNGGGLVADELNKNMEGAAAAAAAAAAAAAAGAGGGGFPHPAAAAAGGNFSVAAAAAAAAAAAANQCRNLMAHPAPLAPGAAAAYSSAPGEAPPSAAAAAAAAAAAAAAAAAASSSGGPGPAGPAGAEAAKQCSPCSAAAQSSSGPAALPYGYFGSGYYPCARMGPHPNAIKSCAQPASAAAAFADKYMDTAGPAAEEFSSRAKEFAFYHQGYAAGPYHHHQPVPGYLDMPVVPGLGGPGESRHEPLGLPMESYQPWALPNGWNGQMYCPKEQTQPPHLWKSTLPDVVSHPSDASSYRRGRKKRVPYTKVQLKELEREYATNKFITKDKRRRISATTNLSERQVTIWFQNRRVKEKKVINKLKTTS

Turning to `O=C1NC(=O)C2C1C=CC(C(O)C(c1ccccc1)c1ccccc1)N2Nc1ccccn1` (configuration not stated), the composite z-score was 0.21 (inactive) in experiment [1] and 0.797 in the experiment on XIP peptide (Xip251-270). Moreover, the z-score in experiment [2] was -0.315; in experiment [3], -5.58 (inactive); in experiment [4], -0.12 (inactive); in experiment [5], -0.319 (inactive).
As for `CCCNC(=O)[C@@]1(Sc2ccc(C)cc2)CC(=O)N(Cc2cc(C(F)(F)F)cc(C(F)(F)F)c2)[C@@H]1c1ccc(CO)cc1`, the results for the composite z-score (in experiment [1]; with XIP peptide (Xip251-270)) were -0.0515 (inactive) and 0.136, respectively. Moreover, the z-score in experiment [2] is -1.1; in experiment [3] it was -0.323 (inactive); in experiment [4], -0.0515 (inactive); in experiment [5], 0.0821 (inactive).
In the case of `COCCOC(=O)N1C(=O)[C@@]2(c3cc(C#CCC(C(=O)OC)C(=O)OC)ccc31)[C@H](c1ccc(O)cc1)N1[C@H](c3ccccc3)[C@H](c3ccccc3)OC(=O)[C@H]1[C@@H]2C(=O)N1CCc2cc(OC)c(OC)cc2C1`, the results for the composite z-score (in experiment [1]; in the experiment on XIP peptide (Xip251-270)) were 0.406 (inactive) and 0.803, respectively. Besides, the z-score in experiment [2] is -2.15; in experiment [3], -1.37 (inactive); in experiment [4], -0.0407 (inactive); in experiment [5] it was 0.46 (inactive).
As to `CC[C@@H](O[Si](C#C[Si](C(C)C)(C(C)C)C(C)C)(C(C)C)C(C)C)c1cn([C@H](C)c2ccccc2)nn1`, the composite z-score in experiment [1] is -0.645 (inactive); in the experiment with XIP peptide (Xip251-270), -0.0862. Besides, the z-score in experiment [2] was -0.38; in experiment [3], 0.0519 (inactive); in experiment [4], 0.0891 (inactive); in experiment [5], -0.469 (inactive).
Turning to `COc1cccc(C)c1NC(=O)O[C@H]1[C@H](OC(=O)Nc2ccc3c(c2)OCO3)[C@H](OC(=O)Nc2ccc3c(c2)OCO3)[C@@H](OC)O[C@@H]1CO`, the composite z-score in experiment [1] was 0.574 (inactive); in the experiment on XIP peptide (Xip251-270), 0.798. In addition, the z-score in experiment [2] is -2.29; in experiment [3], -7.67 (inactive); in experiment [4], -0.698 (inactive); in experiment [5], -1.29 (inactive).
Regarding `Cc1ccc(S[C@]2(C(=O)NCCN3CCOCC3)CC(=O)N(C(C)C)[C@@H]2c2ccc(CO)cc2I)cc1`, the composite z-score is 0.342 (inactive) in experiment [1] and 0.93 with XIP peptide (Xip251-270). The z-score in experiment [2] is -0.191; in experiment [3] it was -3.43 (inactive); in experiment [4], -0.395 (inactive); in experiment [5], -0.0483 (inactive).
Turning to `CCCCC(=C=CC[C@@H](O)c1ccccc1OCCO)C[C@@H](O)c1ccccn1`, the composite z-score was 0.161 (inactive) in experiment [1] and 0.338 with XIP peptide (Xip251-270). The z-score in experiment [2] was -1.48; in experiment [3], -5.1 (inactive); in experiment [4], -0.0323 (inactive); in experiment [5] it was -0.123 (inactive).
With `Cc1c(NC(=O)/C(C#N)=C/C=C/c2ccc([N+](=O)[O-])cc2)c(=O)n(-c2ccccc2)n1C`, the composite z-score was 1.97 (inactive) in experiment [1] and 0.77 in the experiment on XIP peptide (Xip251-270). In addition, the z-score in experiment [2] is -0.363; in experiment [3], -4.12 (inactive); in experiment [4] it was -0.023 (inactive); in experiment [5], 0.501 (inactive).
Turning to `C=CC[C@]12N=C(c3ccc(OCCCO)cc3)O[C@H]1c1ccccc1N(CCC)C2=O`, the figures for the composite z-score (in experiment [1]; in the experiment with XIP peptide (Xip251-270)) were -0.0641 (inactive) and 0.842, respectively. In addition, the z-score in experiment [2] was -2.33; in experiment [3], -4.5 (inactive); in experiment [4], -0.206 (inactive); in experiment [5], -0.234 (inactive).
As for `O=C(c1ccccc1)N1Cc2ccccc2C[C@@]2(N=C(c3ccc(OCCCO)cc3)O[C@H]2c2ccccc2)C1=O`, the composite z-score in experiment [1] is 0.742 (inactive); in the experiment with XIP peptide (Xip251-270), 0.814. Also, the z-score in experiment [2] was -1.92; in experiment [3], -2.43 (inactive); in experiment [4], -0.0769 (inactive); in experiment [5], 0.098 (inactive).
With `COCCOC(=O)N1C(=O)[C@@]2(c3cc(C#CCNC(N)=O)ccc31)[C@H](C(=O)Nc1nc3ccccc3s1)[C@H]1C(=O)O[C@H](c3ccccc3)[C@H](c3ccccc3)N1[C@@H]2c1ccc(O)cc1`, the results for the composite z-score (in experiment [1]; with XIP peptide (Xip251-270)) were -0.0637 (inactive) and 0.321, respectively. The z-score in experiment [2] was 0.106; in experiment [3] it was -0.879 (inactive); in experiment [4], -0.0038 (inactive); in experiment [5], -0.0749 (inactive).
On to `C=CCNC(=O)[C@@H]1[C@H]2C(=O)O[C@H](c3ccccc3)[C@H](c3ccccc3)N2[C@H](c2ccc(OCCO)cc2)[C@@]12C(=O)Nc1ccc(C#CC3=CCCCC3)cc12`, for which the composite z-score was 1.45 (inactive) in experiment [1] and 0.799 in the experiment with XIP peptide (Xip251-270). Also, the z-score in experiment [2] is -1.39; in experiment [3] it was 1.89 (inactive); in experiment [4], 0.269 (inactive); in experiment [5], 0.273 (inactive).
`O=C1c2ccccc2[C@](Cc2ccccc2I)(C(=O)NCCN2CCOCC2)[C@H](c2ccc(CO)cc2)N1Cc1ccccc1C(F)(F)F`: the composite z-score in experiment [1] is 0.0302 (inactive); in the experiment with XIP peptide (Xip251-270), 0.627. Also, the z-score in experiment [2] was -1.29; in experiment [3] it was -4.81 (inactive); in experiment [4], -0.0107 (inactive); in experiment [5] it was -0.105 (inactive).
Consider `CC(C)N1C(=O)[C@@]2(Cc3ccccc31)c1ccccc1C(=O)N(Cc1ccccc1)[C@H]2c1ccc(CO)cc1`, for which the composite z-score is -0.205 (inactive) in experiment [1] and -0.0467 in the experiment on XIP peptide (Xip251-270). Moreover, the z-score in experiment [2] was -0.32; in experiment [3], -0.075 (inactive); in experiment [4] it was 0.273 (inactive); in experiment [5], 0.685 (inactive).
`COCCOC(=O)N1C(=O)[C@@]2(c3ccccc31)[C@H](C(=O)Nc1nc3ccccc3s1)[C@H]1C(=O)O[C@H](c3ccccc3)[C@H](c3ccccc3)N1[C@@H]2c1ccccc1OCCO`: the composite z-score in experiment [1] was 0.238 (inactive); in the experiment with XIP peptide (Xip251-270) it was 0.801. Also, the z-score is -1.68 in experiment [2], -0.587 (inactive) in experiment [3], 0.152 (inactive) in experiment [4] and 0.367 (inactive) in experiment [5].
Regarding `[N-]=[N+]=Nc1ccccc1C[C@]1(C(N)=O)COC(c2ccc(OCCCO)cc2)=N1`, the values for the composite z-score (in experiment [1]; with XIP peptide (Xip251-270)) were 0.29 (inactive) and 0.546, respectively. The z-score in experiment [2] was -1.88; in experiment [3], -4.74 (inactive); in experiment [4], -0.393 (inactive); in experiment [5], -0.137 (inactive).
In the case of `C=C(/C=C\CNS(=O)(=O)c1ccc(C)cc1)[C@H](O)[C@H]1CCCN1S(=O)(=O)c1ccccc1[N+](=O)[O-]`, the composite z-score was -0.167 (inactive) in experiment [1] and -0.167 in the experiment with XIP peptide (Xip251-270). Further, the z-score is -1.8 in experiment [2], -5.5 (inactive) in experiment [3], -0.225 (inactive) in experiment [4] and 0.161 (inactive) in experiment [5].

The values above are taken from PubChem BioAssay.
